What is called inhibition is the relative decrease from the control value, in per cent.

The structures appear in SMILES notation. Where “and” joins values, the source holds several entries; their conditions need not be identical. Equal entries are not always repeated. The campaign covered roughly 190,000 compounds. About 6,900 (3.6%) were called active. The sample holds actives, similar compounds and a random draw of the others, so the mix is not that of the screen. Cut-off read from the data, not from the text of the source: active = inhibition above about 50%; inactive = the rest. More than one record can exist for a structure, and the calls need not agree.

Sequence of Huntingtin (Homo sapiens) (P42858 whole entry, looked up, stated change not applied): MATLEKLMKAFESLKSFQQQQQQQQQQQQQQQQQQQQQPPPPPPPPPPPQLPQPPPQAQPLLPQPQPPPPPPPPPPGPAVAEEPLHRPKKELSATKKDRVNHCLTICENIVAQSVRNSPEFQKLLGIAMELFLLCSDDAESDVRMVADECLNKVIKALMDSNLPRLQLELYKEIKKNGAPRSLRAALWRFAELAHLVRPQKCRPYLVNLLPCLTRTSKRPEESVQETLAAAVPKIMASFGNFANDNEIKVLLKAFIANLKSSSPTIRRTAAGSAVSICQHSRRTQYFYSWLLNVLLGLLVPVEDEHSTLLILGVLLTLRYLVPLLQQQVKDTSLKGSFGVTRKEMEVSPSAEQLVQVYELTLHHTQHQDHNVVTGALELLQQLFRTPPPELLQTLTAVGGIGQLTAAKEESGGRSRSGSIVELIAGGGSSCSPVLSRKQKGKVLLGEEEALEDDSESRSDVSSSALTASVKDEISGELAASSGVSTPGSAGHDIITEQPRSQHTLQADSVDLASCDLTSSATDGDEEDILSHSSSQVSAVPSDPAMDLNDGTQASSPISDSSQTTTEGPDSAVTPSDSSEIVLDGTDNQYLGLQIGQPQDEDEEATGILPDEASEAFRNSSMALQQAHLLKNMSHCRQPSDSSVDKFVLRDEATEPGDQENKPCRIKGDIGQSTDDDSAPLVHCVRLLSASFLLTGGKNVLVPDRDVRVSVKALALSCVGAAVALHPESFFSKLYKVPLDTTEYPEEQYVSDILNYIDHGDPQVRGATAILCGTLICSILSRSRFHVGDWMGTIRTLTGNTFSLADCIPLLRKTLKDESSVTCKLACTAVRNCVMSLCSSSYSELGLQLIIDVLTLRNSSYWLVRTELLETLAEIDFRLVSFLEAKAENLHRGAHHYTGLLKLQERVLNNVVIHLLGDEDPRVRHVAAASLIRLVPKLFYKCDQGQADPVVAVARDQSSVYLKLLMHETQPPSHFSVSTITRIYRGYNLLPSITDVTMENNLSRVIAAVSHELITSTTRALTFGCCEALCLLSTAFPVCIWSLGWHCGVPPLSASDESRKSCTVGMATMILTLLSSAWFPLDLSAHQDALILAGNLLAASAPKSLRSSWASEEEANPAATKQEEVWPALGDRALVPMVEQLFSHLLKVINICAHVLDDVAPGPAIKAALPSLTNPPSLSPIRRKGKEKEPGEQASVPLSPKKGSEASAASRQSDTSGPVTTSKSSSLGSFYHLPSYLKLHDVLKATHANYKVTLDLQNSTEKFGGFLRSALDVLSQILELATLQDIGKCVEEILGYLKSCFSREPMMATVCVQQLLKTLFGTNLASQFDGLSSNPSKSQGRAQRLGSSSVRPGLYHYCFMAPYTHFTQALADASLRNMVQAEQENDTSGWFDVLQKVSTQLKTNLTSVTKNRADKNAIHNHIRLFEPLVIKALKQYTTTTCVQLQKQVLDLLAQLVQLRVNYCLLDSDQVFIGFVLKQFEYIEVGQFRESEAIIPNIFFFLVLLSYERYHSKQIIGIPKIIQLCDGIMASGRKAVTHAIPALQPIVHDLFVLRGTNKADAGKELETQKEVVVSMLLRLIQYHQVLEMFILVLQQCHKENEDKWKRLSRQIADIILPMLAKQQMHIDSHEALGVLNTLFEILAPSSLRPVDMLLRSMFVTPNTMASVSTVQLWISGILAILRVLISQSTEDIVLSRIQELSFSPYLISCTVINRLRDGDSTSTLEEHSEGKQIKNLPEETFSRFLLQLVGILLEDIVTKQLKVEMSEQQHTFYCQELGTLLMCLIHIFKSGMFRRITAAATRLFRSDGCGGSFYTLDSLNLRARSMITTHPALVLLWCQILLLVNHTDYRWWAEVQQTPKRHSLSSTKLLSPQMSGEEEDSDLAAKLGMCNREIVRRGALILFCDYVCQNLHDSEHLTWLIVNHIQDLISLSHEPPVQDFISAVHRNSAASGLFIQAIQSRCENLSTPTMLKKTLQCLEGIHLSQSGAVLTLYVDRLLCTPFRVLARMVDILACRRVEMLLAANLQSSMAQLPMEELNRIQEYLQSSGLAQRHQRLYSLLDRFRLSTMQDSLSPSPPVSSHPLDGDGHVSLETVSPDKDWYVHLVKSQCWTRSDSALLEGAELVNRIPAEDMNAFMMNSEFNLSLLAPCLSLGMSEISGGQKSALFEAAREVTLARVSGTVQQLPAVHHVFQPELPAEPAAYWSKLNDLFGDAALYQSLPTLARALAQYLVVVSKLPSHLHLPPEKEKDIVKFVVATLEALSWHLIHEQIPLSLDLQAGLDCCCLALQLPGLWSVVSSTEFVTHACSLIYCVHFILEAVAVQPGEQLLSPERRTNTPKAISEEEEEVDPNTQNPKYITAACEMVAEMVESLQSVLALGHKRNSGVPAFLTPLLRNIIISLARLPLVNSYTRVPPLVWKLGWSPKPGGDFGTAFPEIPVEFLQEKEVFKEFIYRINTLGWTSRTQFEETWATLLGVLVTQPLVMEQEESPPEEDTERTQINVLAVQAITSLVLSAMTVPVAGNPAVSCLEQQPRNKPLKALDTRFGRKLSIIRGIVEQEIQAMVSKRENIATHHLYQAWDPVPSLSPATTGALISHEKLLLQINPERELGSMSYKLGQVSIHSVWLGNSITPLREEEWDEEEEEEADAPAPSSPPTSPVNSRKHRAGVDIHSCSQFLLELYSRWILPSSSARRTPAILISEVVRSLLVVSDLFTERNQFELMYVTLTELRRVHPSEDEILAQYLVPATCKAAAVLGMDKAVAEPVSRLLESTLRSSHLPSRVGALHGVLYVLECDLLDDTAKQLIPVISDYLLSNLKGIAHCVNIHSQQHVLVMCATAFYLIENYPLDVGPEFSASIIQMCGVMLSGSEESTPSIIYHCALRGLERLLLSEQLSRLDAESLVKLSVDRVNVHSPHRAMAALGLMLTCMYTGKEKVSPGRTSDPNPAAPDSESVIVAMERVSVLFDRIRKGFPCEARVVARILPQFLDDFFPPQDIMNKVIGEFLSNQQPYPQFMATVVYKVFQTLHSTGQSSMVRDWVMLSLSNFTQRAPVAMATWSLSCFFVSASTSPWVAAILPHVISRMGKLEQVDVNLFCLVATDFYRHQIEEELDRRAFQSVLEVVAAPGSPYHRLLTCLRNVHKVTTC

This assay addresses Huntingtin (Homo sapiens) (UniProt P42858). The experiment in a line: mutant huntingtin-calmodulin interaction inhibitors – biochemical, AlphaScreen, primary screen (AID 1671202).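 For inhibition: 0% = both proteins with DMSO and 100% = one protein alone.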 The settings on record: AlphaScreen His-mHTT/GST-CaM binding, luminescence; at 15 µM, stronger effect = higher value.
`CC1CC(=O)Nc2c1c(NC(=O)c1ccc3c(c1)OCO3)nn2C` (stereo unspecified): the inhibition is -9.4% (inactive).
The figure for `CCn1cc(-c2ccccc2)cc1C(=O)NCc1ccccn1` is 47.4% (inactive); for `COc1ccccc1NC(=O)C(CCS(C)(=O)=O)NC(C)=O` (stereo unspecified) it is 0% (inactive).
As for `Cc1oc(C2CCN(S(=O)(=O)c3ccc(F)cc3)CC2)nc1C(=O)N1CCOCC1`, the figure is -2.14% (inactive).
As for `Cc1cccc(N=C/C=C/c2ccc([N+](=O)[O-])cc2)c1`, the figure is 72% (active).
On to `O=C1NN=C(c2ccccc2)/C1=C/c1ccc(-c2ccc(Cl)cc2)o1`, for which the inhibition was 61% (active).
As for `COc1ccccc1CC(=O)N1CCCC2(C1)Nc1cccnc1NC2=NC1CCCC1` (stereo unspecified), the figure is 16.8% (inactive).
As for `COC(=O)C1CN(CC(C)C)CCS(=O)(=O)N1Cc1ccc(F)cc1` (stereo unspecified), the figure is 7.2% (inactive); as for `O=C1C[C@@H]2c3c(cccc3CN1Cc1ccccc1)C[C@@H](O)[C@H]2O`, 1.6% (inactive).
As for `O=C(N/N=C/C=C\c1ccco1)c1ccco1`, the entry is “inactive”.
Take `COc1ccc(-c2c(C(F)(F)F)oc3cc(O)ccc3c2=O)cc1`: the inhibition is 10% (inactive) and -0.6% (inactive).
As for `CCc1ccc(S(=O)(=O)N=C2C=C(Br)C(=O)c3ccccc32)cc1`, the figure is 38% (inactive); as for `Cc1ccc(-c2ccc(CN3C(C(C)C)C(=O)N(Cc4cn(CCC5OCCO5)nn4)CCS3(=O)=O)cc2)cc1` (stereo unspecified), 14.9% (inactive); as for `COc1ccc(C)cc1NC(=O)N1CCC2(CC1)Nc1cc(F)ccc1-n1cccc12`, 54% (active).
As for `O=C(c1ccccc1)c1cc(S(=O)(=O)C(F)(F)F)ccc1[N+](=O)[O-]`, the figure is 34% (inactive); as for `O=C(NCc1ccccc1)c1ccccn1`, -4.7% (inactive).
On to `CCN(CC)S(=O)(=O)c1ccc2oc(C(=O)NCC3CCCO3)c(C)c2c1` (stereo unspecified), for which the inhibition is 6% (inactive).
As for `COc1ccc(C(=O)Nc2cccc(NC(=O)c3ccc(Cl)cc3Cl)c2)cc1`, the figure is 4.1% (inactive); as for `O=[N+]([O-])c1ccc(Oc2ccc(Cl)c3cccnc23)c(Cl)c1`, -1% (inactive); as for `CC1=Nc2c(ccc3cccnc23)C1(C)C`, 66.6% (active) and 14.1% (inactive).
The figure for `CNCC(=O)N1N=C(c2cccn2C)CC1c1ccccc1` (stereo unspecified) is 8.9% (inactive); for `CC(C)C1C(=O)N(Cc2cn(CCC3OCCO3)nn2)CCS(=O)(=O)N1Cc1ccc(-c2ccccc2C(F)(F)F)cc1` (stereo unspecified) it is 43.5% (inactive); for `CN1CCc2cc(C(CNC(=O)C(=O)NCc3ccccc3Cl)N(C)C)ccc21` (stereo unspecified) it is 53.3% (active).
As for `O=c1oc2ccc(Br)cc2cc1-c1ccc2c(c1)OCO2`, the figure is -1% (inactive); as for `O=C(N=c1sccn1CC(=O)N1CCCC1)c1ccccc1Cl`, 7% (inactive); as for `O=C(NCc1ccc2c(c1)OCO2)c1cc2c(s1)CCN(C(=O)c1ccc(F)cc1)C2`, 1.84% (inactive).
For the compound `COc1ccc2oc(-c3ccc(NC(=O)c4cccc(Br)c4)cc3)nc2c1`, the inhibition is 34% (inactive).
As for `Cc1cc(NN)nc(-c2ccccc2O)n1`, the figure is 53.5% (active).
As for `O=C1NC(c2ccncc2)Nc2sc3c(c21)CCCC3` (stereo unspecified), the figure is 16% (inactive).
With `CC(C)CCNC(=O)C1(C)CCC(=O)N1Cc1ccc(OC(C)C)cc1` (stereo unspecified), the inhibition is 0.89% (inactive).
Regarding `O=C(NCCc1ccccc1)c1ccc(I)cc1`, the inhibition was -3% (inactive).
The figure for `CCOc1ccccc1NC(=O)c1nn(-c2ccccc2OC)c(=O)c2ccccc12` is -4% (inactive); for `O=C(c1cccc2[nH]cc(CN3CCCC3)c12)N1CCN(c2ccccc2)CC1` it is 54.3% (active).
As for `O=C(c1cn2cc(-c3ccc(F)c(Cl)c3)ccc2n1)N1CCOCC1`, the figure is 16.9% (inactive).
As for `O=C1CCC[C@@H]2C[C@@]3(C[C@@H]4CCN1[C@H]24)Nc1ccccc1NC3=NCc1ccccc1`, the figure is 11.5% (inactive); as for `O=C(NCc1ccncc1)C1CC(=O)N(Cc2ccccc2F)C1` (stereo unspecified), 3.4% (inactive).
With `O=C(NCCSc1c[nH]c2ccccc12)c1ccc(Cl)c([N+](=O)[O-])c1`, the inhibition is 37% (inactive).
In the case of `C=CCN(CC=C)S(=O)(=O)c1ccc(C(=O)Nc2nnc(-c3ccc(F)cc3)o2)cc1`, the inhibition is 6% (inactive).
As for `Cc1ccc(NC(=O)CN2C(=O)C(c3ccc(Cl)cc3)=NC2(C)C)cc1`, the figure is -11.7% (inactive).
The figure for `CCN(CC)c1ncc2c(n1)CCC(C(=O)N(C)c1ccc(C)c(C)c1)C2` (stereo unspecified) is 25.8% (inactive); for `COc1ccc(NC(=O)N2CCCC2c2nc(-c3ccc(F)cc3F)no2)cc1F` (stereo unspecified) it is 5.86% (inactive); for `COCCNC(=O)Nc1nc(-c2ccccn2)cs1` it is 95.6% (active).
In the case of `Cc1cccc(C(=O)N2CCc3c(c(-c4nc(Cc5ccccc5)no4)nn3C)C2)c1`, the inhibition was 7.62% (inactive).
The figure for `O=C(Cc1csc(NC(=O)c2ncccn2)n1)Nc1cccc2nsnc12` is 99.8% (active); for `O=C(C=Cc1ccco1)NCC1COC2(CCCCC2)O1` (stereo unspecified) it is -5.5% (inactive); for `O=C(Nc1ccccc1I)c1ccccc1F` it is -15.8% (inactive) and -24% (inactive).
As for `COc1ccc(OC)c(C=C2Oc3c(ccc(O)c3CN3CCCCC3C)C2=O)c1` (stereo unspecified), the inhibition was -1.3% (inactive).
The figure for `O=S1(=O)CC(N2CCN(Cc3ccccc3F)CC2)CN1Cc1cn(Cc2cccc(C(F)(F)F)c2)nn1` (stereo unspecified) is 6.8% (inactive); for `CN1CCC(CCNC(=O)c2ccc3[nH]c4c(c3c2)CN(C(=O)C2CCC2)CC4)CC1` it is 4.82% (inactive); for `CCSc1nc2ccccc2c(=O)n1C` it is -11.7% (inactive).
As for `O=C(C1COc2ccccc2O1)N1CC(c2nc(-c3cccc(C(F)(F)F)c3)no2)C1` (stereo unspecified), the figure is 88.9% (active); as for `COc1ccc(N=Cc2cc(Cl)cc(Cl)c2O)cc1OC`, 4% (inactive).
For the compound `CCCN1CCn2cc(C(=O)NCc3cccc(OC)c3)nc2C1`, the inhibition is 4.35% (inactive).
As for `CC(C)(C)NC(=O)c1ccc2c(c1)CCN2C(=O)C1CC1`, the figure is -4.5% (inactive).
The figure for `O=S(=O)(c1cc(Br)ccc1Br)N1CCOCC1` is -4% (inactive); for `CCCC(O)=C1C(=O)CC(C)(C)CC1=Nc1cccc([N+](=O)[O-])c1` it is -1.5% (inactive); for `COc1cc(OC)c(OC)cc1/C=C1/CC/C(=C\c2cc(OC)c(OC)cc2OC)C1=O` it is 23% (inactive).
The figure for `CC(=O)Nc1nc(C)c(-c2csc(Nc3ccc(S(N)(=O)=O)cc3)n2)s1` is 52.1% (active); for `CCN1CCN(C(=O)c2c(C(C)C)nn(-c3cccc(Cl)c3)c2C(C)C)CC1` it is 32.9% (inactive).
For the compound `CC(=O)N1c2ccccc2NC2=C(C(=O)CC(C)(C)C2)C1c1ccc(N(C)C)cc1` (stereo unspecified), the inhibition is 29.3% (inactive).
With `Cc1cc(C)c(NC(=O)CNC(C)(C)C)c(C)c1`, the inhibition was -2.1% (inactive).

For the origin of these results see PubChem BioAssay AID1671202 (University of Kansas High Throughput Screening Laboratory, 2021).
